Test results as given in PubChem BioAssay AID623868 (Vanderbilt High Throughput Screening Facility, 2012).
In all, about 2,100 compounds went through this assay and about 760 (36%) were called active. The list is a sample of the results. A number with no mark means an inactive call.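 How the source made its calls: active means thallium-flux fluorescence traces judged by eye to show enhanced or reduced glutamate response, manual score 1 or -1, so both directions (some results past the limit were not filed as active); inactive means the rest, including fluorescent or raised-baseline compounds.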

Test: non-GIRK thallium flux modulation in mGlu8 cells, confirmation, counter-screen for GIRK activator project, cell-based, HEK-293 rmGlu8, no GIRK (AID 623868);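 further: extra codes mark interference with 3 for fluorescent and 4 for baseline rise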
Details: thallium flux fluorescence, at 10 µM, actives lie on both sides, codes: 1 enhancer, -1 blocker, 0 none, thallium stimulus containing EC20 glutamate

| Compound | manual score |
| --- | --- |
| N#Cc1ccc(-c2csc(NC3=NCCCCC3)n2)cc1 | 0 |
| O=C(NCCCN1CCN(c2cccc(Cl)c2)CC1)c1cccc(N2CCCC2=O)c1 | 0 |
| Cc1cc(C)c2nc(SCC(=O)NCCC3=CCCCC3)cc(C)c2c1 | 1 (active) |
| CC(C)c1ccccc1NC(=O)COC(=O)/C=C/c1cccc([N+](=O)[O-])c1 | 0 |
| CCCCn1c(N)c(C(=S)NC(=O)CC(C)C)c(=O)n(C)c1=O | 1 (active) |
| Cc1ccc(-c2[nH]n3c(=O)c4c(nc3c2C)CCCC4)cc1 | 0 |
| CC1CCCCC1NC(=S)Nc1ccc(SC(F)F)cc1 (stereo unspecified) | 0 |
| CCCN(CCC)C(=S)NC(=O)c1ccc(-c2ccccc2)cc1 | 1 (active) |
| COc1ccc(N(CC(=O)NCCSc2ccccn2)S(C)(=O)=O)cc1Cl | 0 |
| COc1ccc(CN2CCNC(=O)C2CC(=O)O)cc1OC (stereo unspecified) | 0 |
| O=C(N/N=C(\c1ccccc1)c1cccnc1)C(O)(c1ccccc1)c1ccccc1 | -1 (active) |
| C=CCNC(=S)NNC(=O)COc1ccc(Cl)cc1Cl | 0.5 |
| CC(/C=C/c1ccccc1)=N/NC(=O)c1cc([N+](=O)[O-])cc([N+](=O)[O-])c1 | 0 |
| CC1CCCCC1n1c(=S)[nH]c2ccccc2c1=O (stereo unspecified) | 1 (active) |
| COc1cc(NC(=O)CSc2nccc(C)n2)c(C)cc1[N+](=O)[O-] | 0 |
| O=C(CSc1ccc2ccccc2c1Br)Nc1cccc(S(=O)(=O)NC2=NCCCCC2)c1 | 1 (active) |
| CCOc1ccccc1-c1c2cc(O)c(=O)cc-2oc2cc(O)c(O)cc12 | 0 |
| O=S(=O)(Nc1ccccc1N1CCCCC1)c1ccc(Cl)s1 | 1 (active) |
| CC1CC(C)CN(CCCn2c(=S)[nH]c3ccccc3c2=O)C1 (stereo unspecified) | 1 (active) |
| CC1CCN(c2ccccc2NC(=S)NC(=O)c2ccco2)CC1 | 1 (active) |
| Cc1cc([N+](=O)[O-])ccc1NC(=S)NC(=O)Cc1ccccc1 | 1 (active) |
| COc1ccccc1C1=Nn2c(nnc2C2CCCCC2)SC1 | 0 |

| Compound | manual score |
| --- | --- |
| CCOC(=O)c1cc2n(c1N)-c1ccccc1C2=O | 3 |
| COc1ccc(C(=O)NNC(=S)NC(=O)c2ccco2)cc1 | 1 (active) |
| COc1cccc(-n2c(SCC(=O)NCCC3=CCCCC3)nc3n[nH]c(C)c3c2=N)c1 | 0 |
| CCCN(CCC)CCCNC(=O)c1cc2c(=O)n(C)c3ccccc3c2n1C | 0 |
| Cc1ccc(C)c(NC(=S)NNC(=O)c2csc3c2CCC(C)C3)c1 (stereo unspecified) | 1 (active) |
| CCN(CC)C(=O)CSc1nc2ccccc2c(=O)n1-c1ccccc1OC | -1 (active) |
| CCOC(=O)c1c(NC(=S)NCCc2ccccc2)sc2c1CC(C(C)C)OC2 (stereo unspecified) | 0 |
| CC(C)c1nc(=S)c2ccccc2[nH]1 | 1 (active) |
| Cn1c(=O)c2c(nc(-n3ccnc3)n2Cc2ccccc2)n(C)c1=O | 0 |
| O=C(C[n+]1cc(-c2ccccc2)n2c1CCC2)OCc1ccccc1 | 0 |
| Cc1cccc(C(=O)N2CCC(Cc3ccccc3)CC2)c1[N+](=O)[O-] | 0 |
| Cn1cc(S(=O)(=O)Nc2ccc(F)cc2F)c(=O)n(C)c1=O | 0 |
| O=C(NCCCCNC(=O)c1cccnc1)c1cccnc1 | 0 |
| c1cn(C23CC4CC(CC(C4)C2)C3)cn1 | 0.5 |
| Cc1cccc(N=C2NC(=O)/C(=C/C=C/c3ccco3)S2)c1C | 1 (active) |
| CCOc1ccc(N2C(=O)/C(=C/c3cc(OC)c(OC)c(OC)c3)N(CC(=O)OC)C2=S)cc1 | 0 |
| CC(CCc1ccccc1)NC(=O)N1CCOCC1 (stereo unspecified) | 0 |
| Cn1c(SCC(=O)N2c3ccccc3CCc3ccccc32)nnc1-c1ccc(O)cc1 | 0 |
| S=c1[nH]nc(-c2ccco2)n1/N=C/c1ccc(Br)s1 | 1 (active) |
| N#CCN1C(=S)N=C(Nc2cccc(Cl)c2)C12CCCCC2 | 0 |
| Cc1nc(/N=C(\N)NC(=O)c2ccccc2)nc2ccccc12 | 0 |
| NS(=O)(=O)c1ccc(NC(=O)C2COc3ccccc3O2)cc1 (stereo unspecified) | 0 |

| Compound | manual score |
| --- | --- |
| COC(=O)c1sccc1NC(=O)CSc1ccccc1NS(=O)(=O)c1ccc(Cl)cc1 | 0.5 |
| COc1ccc(Nc2nc(N)nc(CSc3nnc(C)s3)n2)cc1 | 0 |
| CCCCNC(=S)NC(=O)c1ccccc1Br | 1 (active) |
| CCCCn1c(O)c(N=Nc2ccccn2)c2ccccc21 | 1 (active) |
| CCn1c(SCC(=O)NC(=O)NCc2ccco2)nc2sc(C)c(C)c2c1=O | 1 (active) |
| CCOc1ccccc1C1CC(=O)NC(SCC)=C1C#N (stereo unspecified) | 0 |
| CCNC(=S)Nc1scc(-c2ccccc2)c1C(=O)OCC | 1 (active) |
| O=c1[nH]c2ccc(Cl)cc2c(=O)n1Cc1ccco1 | 0 |
| COc1ccc(C(CCNCc2ccccc2F)c2ccc(F)cc2)cc1 (stereo unspecified) | 0 |
| COc1ccc(C(OC(=O)c2cccs2)C(=O)NCC2CCCO2)cc1 (stereo unspecified) | 0 |
| CS(=O)(=O)Nc1ccc(C2=NN(C(=O)C3CCCCC3)C(c3cccs3)C2)cc1 (stereo unspecified) | -1 (active) |
| CCCCn1c(=O)[nH]c2nc3cc(N)ccc3nc2c1=O | 3 |
| CCCC(=O)Nc1ccc(NC(=O)C23CC4CC(CC(C4)C2)C3)cn1 | 0 |
| COc1ccc(NC(=O)C(=O)NNC(=O)c2cccs2)cc1 | 1 (active) |
| O=C(c1cccc(F)c1)N1CCN(C(=O)c2cc(-c3ccc(Cl)cc3Cl)on2)CC1 | 0 |
| CCOC(=O)CC1=C(C(=O)OCC)C(c2cccs2)C(C#N)=C(N)O1 (stereo unspecified) | -0.5 |
| Fc1cccc(/C=N/NC(=S)Nc2ccccc2Cl)c1 | 1 (active) |
| CCCOc1ccc(/C=N/NC(=O)C(=O)Nc2ccccn2)cc1 | 1.5 |
| CCC(=O)N1CCN(c2ccccc2NC(=O)COc2cccc(C)c2)CC1 | -1 (active) |
| COc1ccc(-c2nc(C#N)c(NCCCN(C)C)o2)cc1OC | 0 |
| COc1ccc(Cn2c(=S)[nH]c3ccsc3c2=O)cc1 | 1 (active) |
| O=C(NN=C1c2ccccc2-c2ccccc21)c1ccccc1Br | 1 (active) |

| Compound | manual score |
| --- | --- |
| Clc1ccc2c(c1)C(N1CCNCC1)Cc1ccccc1S2 (stereo unspecified) | 0 |
| Cc1ccc(OCCCC(=O)Nc2nccs2)cc1 | 0 |
| Cc1cccc(NC(=S)N/C(=N/S(=O)(=O)c2ccccc2)c2ccccc2)c1 | 1 (active) |
| CCCc1noc2c1/C(=N\O)CC(CC(C)SCC)C2 (stereo unspecified) | 0 |
| CCOC(=O)C1CCCN(C(=O)c2cc(-c3ccccc3)on2)C1 (stereo unspecified) | 0 |
| CCCCn1c(NC(=S)Nc2ccccc2)nc2ccccc21 | 1 (active) |
| CCCCn1c(NC(=O)c2ccccc2Cl)c(C#N)c2nc3ccccc3nc21 | 0 |
| S=c1nc(-c2ccc(Br)cc2)oc2c1CCCC2 | 1 (active) |
| Fc1cccc(C2NN=C(c3ccccc3)S2)c1 (stereo unspecified) | 1 (active) |
| O=C(CSCc1ccccc1)N=Nc1c(O)[nH]c2ccccc12 | 1 (active) |
| CCCN(CCC)CCNC(=O)C(NS(=O)(=O)c1ccc2c(c1)CCC(=O)N2)c1ccccc1 (stereo unspecified) | 0 |
| NC(=O)c1ccc(Cc2ncc(C(F)(F)F)cc2Cl)s1 | 0 |
| Cc1ccc(C)c(C(=O)c2c(C)nc3sccn23)c1 | 0 |
| CC1(C)CC(=O)C2=C(C1)NC(SCC(=O)Nc1ccccc1)=C(C#N)C2c1ccco1 (stereo unspecified) | 0.5 |
| Clc1ccc(CSc2ncn(-c3ccccc3)n2)cc1 | 0 |
| O=C(NC(NC(=S)Nc1ccc(Cl)cc1Cl)C(Cl)(Cl)Cl)c1cccc([N+](=O)[O-])c1 (stereo unspecified) | 1 (active) |
| CCOC(=O)C(Cc1ccccc1)NC(=O)Cn1nnc(-c2ccccc2)n1 (stereo unspecified) | 0 |
| COc1cc(OC)c(NC(=O)CCNC(=O)Cn2cnc3ccccc3c2=O)cc1Cl | 0 |
| O=C(Nc1nnc(-c2ccc(Cl)cc2)o1)c1ccc(N2C(=O)CCC2=O)cc1 | 1 (active) |
| CC1CCN(c2c([N+](=O)[O-])c(=O)oc3ccccc23)CC1 | 0 |
| Clc1cccc(CSc2nc3ccncc3[nH]2)c1 | 0 |
| CCN(CC)C(=S)SCC(=O)Nc1nc(=O)c2ccccc2s1 | 1 (active) |

| Compound | manual score |
| --- | --- |
| C=CCN(CC=C)C(=S)NC(=O)c1ccc([N+](=O)[O-])cc1 | 1 (active) |
| CC1(C)Cc2c(ccc3ccccc23)-c2nnc(-c3cccnc3)n21 | 0 |
| CC(C)NS(=O)(=O)c1ccc(OCC(=O)Nc2ccc3c(c2)OCO3)c(Cl)c1 | 0 |
| C=CCn1c(SCC(=O)Nc2sccc2C(N)=O)nc2ccc(Cl)cc2c1=O | 1 (active) |
| CC1CCCCN1CC(=O)Nc1ccc(Oc2ccccc2)cc1 (stereo unspecified) | 0 |
| Cc1cc(NC(=O)Nc2ccccc2)n(-c2ccccc2)n1 | 0 |
| O=C(Nc1nc(=O)c2ccccc2s1)c1ccc(Cl)cc1 | 1 (active) |
| COc1ccc(-n2cc(-c3ccccc3)[nH]c2=S)cc1 | 1 (active) |
| COCCNC(=O)CN1C(=O)CSc2ncccc21 | 0 |
| COC(=O)C1CCCN1C(=O)c1cccs1 (stereo unspecified) | 0 |
| Cc1ccc(NC(=O)Cc2ccccc2Cl)cc1S(=O)(=O)N(C)C | 0 |
| COC(=O)c1ccccc1NC(=S)NC(NC(=O)c1ccccc1[N+](=O)[O-])C(Cl)(Cl)Cl (stereo unspecified) | 1 (active) |
| Cc1ccc(-c2cc(-c3cccs3)[nH]n2)c(O)c1 | 0 |
| O=C(NNc1nc2ccccc2nc1C(F)(F)F)c1ccccc1 | 1 (active) |
| O=C(c1oc(=O)c2ccccc2c1-c1ccccc1)N1CCN(C2CCCCC2)CC1 | 0 |
| COc1cccc(OCCc2c(C)n[nH]c2C)c1 | 0 |
| O=c1c2ccc(Cl)cc2nc(-c2cccc(C(F)(F)F)c2)n1O | 1 (active) |
| O=C(NCCN1CCN(C(=O)Nc2ccccc2)CC1)Nc1ccccc1 | 0 |
